Values without a mark were called inactive. The source made the active and inactive calls. Unless noted, no stated cut-off is given here; in the data, active means inhibition above about 25%; inactive means the rest.
Biological target: Nuclear receptor coactivator 1 (Homo sapiens) (UniProt Q15788)
Test: NCOA1 GAL4-fusion reporter inhibition – cell-based, luminescence, quadruplicate, confirmation (AID 588820;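 active means mean inhibition above 46.68%, the untreated control wells mean plus 3 SD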;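 further: 0% = DMSO wells and 100% = gossypol 36 µM treated wells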)
Details: HEK293 GAL4-SRC1 luciferase reporter, at 3.6 µM, stronger effect = higher value

Sequence of Nuclear receptor coactivator 1 (Homo sapiens) (Q15788 whole entry, looked up, the tested form may be a part): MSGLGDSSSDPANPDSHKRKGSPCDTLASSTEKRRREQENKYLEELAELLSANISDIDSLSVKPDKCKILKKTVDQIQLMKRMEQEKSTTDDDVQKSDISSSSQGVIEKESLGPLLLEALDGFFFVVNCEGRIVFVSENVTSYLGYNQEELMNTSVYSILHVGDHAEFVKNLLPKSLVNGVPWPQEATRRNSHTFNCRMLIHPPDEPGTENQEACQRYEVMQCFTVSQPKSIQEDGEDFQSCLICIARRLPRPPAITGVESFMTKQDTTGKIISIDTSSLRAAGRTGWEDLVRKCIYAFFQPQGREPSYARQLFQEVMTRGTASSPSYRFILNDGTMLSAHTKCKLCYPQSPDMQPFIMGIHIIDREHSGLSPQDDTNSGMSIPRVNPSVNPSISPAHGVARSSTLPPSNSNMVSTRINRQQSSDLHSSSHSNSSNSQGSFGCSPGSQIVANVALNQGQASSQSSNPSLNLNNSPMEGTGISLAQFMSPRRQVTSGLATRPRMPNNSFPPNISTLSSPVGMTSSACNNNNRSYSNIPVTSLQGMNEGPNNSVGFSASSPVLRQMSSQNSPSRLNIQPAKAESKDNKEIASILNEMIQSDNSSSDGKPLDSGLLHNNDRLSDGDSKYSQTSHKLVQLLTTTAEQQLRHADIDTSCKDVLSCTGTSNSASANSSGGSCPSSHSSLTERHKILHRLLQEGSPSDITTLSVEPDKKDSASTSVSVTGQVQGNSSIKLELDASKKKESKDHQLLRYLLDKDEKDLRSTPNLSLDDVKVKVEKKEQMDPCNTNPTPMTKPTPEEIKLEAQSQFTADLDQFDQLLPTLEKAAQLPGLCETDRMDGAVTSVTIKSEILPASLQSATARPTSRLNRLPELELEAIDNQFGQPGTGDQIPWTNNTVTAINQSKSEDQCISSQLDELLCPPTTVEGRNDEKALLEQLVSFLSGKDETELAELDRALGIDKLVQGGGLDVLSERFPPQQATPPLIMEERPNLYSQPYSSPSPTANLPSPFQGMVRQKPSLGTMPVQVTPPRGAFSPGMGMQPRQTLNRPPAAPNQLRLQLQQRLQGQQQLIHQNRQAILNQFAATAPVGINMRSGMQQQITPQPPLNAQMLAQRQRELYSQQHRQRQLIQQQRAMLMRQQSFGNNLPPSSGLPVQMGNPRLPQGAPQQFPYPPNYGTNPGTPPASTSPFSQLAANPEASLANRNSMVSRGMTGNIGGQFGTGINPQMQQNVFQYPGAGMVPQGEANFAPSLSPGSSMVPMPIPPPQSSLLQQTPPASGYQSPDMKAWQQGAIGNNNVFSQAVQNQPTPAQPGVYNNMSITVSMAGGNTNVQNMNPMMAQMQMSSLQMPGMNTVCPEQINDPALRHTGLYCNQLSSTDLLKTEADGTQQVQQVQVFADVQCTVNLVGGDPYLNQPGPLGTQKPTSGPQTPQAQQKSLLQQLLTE

Compared with `CCCCNC(=O)C1(C)CCCCN1C(=O)c1ccc2c(c1)C(C)(C)CCC2(C)C` (stereo not given), `O=C(NC1CCCC1)C1CCN(C(=O)c2cccc(Cl)c2)CC1` is lower in inhibition: 7.49% for the first, -22.6% for the second.

First: O=C(NC1CC(=O)N(c2ccccc2)C1)C1CC1 (stereo not given)
Second: O=C(c1ccc(Cl)c(Cl)c1)N1CCN(c2ccccn2)CC1
The inhibition of the first is higher: -3.45% for the first, -12.5% for the second.

First: Cc1nc2ccccc2c2oc(C(=O)Nc3ccc(C(C)C)cc3)cc12
Second: COc1ccc(-c2ocnc2C(=O)NCc2nn(-c3ccccc3)nc2C)cc1
The inhibition of the first is lower: -6.16% for the first, -0.81% for the second.

Going from `Cc1csc2ncnc(NCCc3ccccn3)c12` to `Cc1cccnc1NC(=O)c1cccc(S(=O)(=O)NCc2ccccc2)c1`, the inhibition falls from -2.8% to -10.8%.

First: COc1ccc(CN(CC(=O)NCc2ccccc2)C(=O)CCC(=O)Nc2cc(C)ccn2)cc1
Second: COc1ccccc1/C=C\C(=O)NCC(=O)N/N=C/c1cccc(OC)c1O
The inhibition of the first is lower: -7.07% for the first, 26.9% for the second.

Going from `COC(=O)c1ccc(C(=O)N2CCCC(Nc3ccc(F)c(F)c3)C2)cc1` (stereo not given) to `COC(=O)C1CCCCN1C(=O)c1cc(COc2cccc3cnccc23)on1` (stereo not given), the inhibition rises from -59.6% to 30.8%.

Going from `CC1CC(C)CN(c2ncnc3c2cnn3-c2ccc(Cl)cc2)C1` (stereo not given) to `COc1ccc2nc(N3CCN(C(=O)c4ccc5ncsc5c4)CC3)sc2c1`, the inhibition rises from -96.6% to -5.74%.

Going from `CC(C)(CNC(=O)c1ccc(-c2cccc(C(F)(F)F)c2)o1)N1CCOCC1` to `Cc1c(C(=O)NCC2COc3ccccc3O2)oc2ccc(S(=O)(=O)N3CCOCC3)cc12` (stereo not given), the inhibition falls from -2.1% to -7.47%.

Compared with `CCN(CC)c1ccc(C=Nc2cc(C)ccc2C)c(O)c1`, `CC(=O)c1cc2c(C)cc(=O)oc2cc1O` is higher in inhibition: 3.4% for the first, 19.4% for the second.

First: COc1cccc(CNc2nc3cc(-c4ccsc4)sc3c(=O)n2C)c1OC
Second: CC(C)N1C(=O)c2ccccc2N(Cc2ccccc2)S1(=O)=O
The inhibition of the first is higher: -0.05% for the first, -4.94% for the second.

Going from `CCCCC(=O)NC(c1cccc([N+](=O)[O-])c1)c1ccc2cccnc2c1O` (stereo not given) to `CN(C)c1ccncc1C(=O)Nc1ccc(F)cc1F`, the inhibition falls from 13.2% to -3.76%.

First: CC1Sc2n(c3ccccc3[n+]2C)N=C1c1ccccc1 (stereo not given)
Second: CCOC1(OCC)OC(c2ccccc2)=C(C#N)C(C=Cc2ccccc2)C1(OCC)OCC (stereo not given)
The inhibition of the first is lower: -6.75% for the first, 0.8% for the second.

Work on `CSc1nc(N)nc2c1ncn2CC(=O)N1CCN(Cc2c(C)cc(C)cc2C)CC1` yielded an inhibition of -3.22%.

Tested on: not listed separately
Test: repression of VP16-driven luciferase reporter – cell-based, luminescence, high throughput, counter-screen for SRC1 inhibitor project (AID 588824)
Details: cell-based VP16 transactivation luciferase luminescence; at 3.6 µM; stronger effect = higher value

First: CN1CCN(CCC(=O)N/N=C/c2cc3c(cc2[N+](=O)[O-])OCO3)CC1
Second: Cc1cc([N+](=O)[O-])nn1CCCC(=O)Nc1ccc(Cl)cc1Cl
The inhibition of the first is higher: -2.21% for the first, -4.49% for the second.

First: O=C(Nc1ccc2c(c1)OCCO2)C(c1cc2ccccc2o1)N1CCN(C/C=C/c2ccccc2)CC1 (stereo not given)
Second: Cc1c(C(=O)NCC2COc3ccccc3O2)oc2ccc(S(=O)(=O)N3CCOCC3)cc12 (stereo not given)
The inhibition of the first is lower: -12.4% for the first, 15.8% for the second.

First: O=C(Nc1ccn(Cc2c(F)c(F)c(F)c(F)c2F)n1)c1ccc(COc2ccccc2Cl)cc1
Second: CCc1ccc(NC(=O)c2ccc(F)c(S(=O)(=O)N(CC)c3ccccc3)c2)cc1
The inhibition of the first is lower: 8.16% for the first, 13.5% for the second.

Going from `COc1ccc(CCn2c(-c3ccco3)nc3ccccc3c2=O)cc1OC` to `Cc1nc2ccccc2c2oc(C(=O)Nc3ccc(C(C)C)cc3)cc12`, the inhibition rises from -17.7% to -1.6%.

Compared with `Cc1nn(-c2ccccc2)c(N2CCCC2)c1/C=N/NC(=S)Nc1ccc(F)cc1`, `Cc1ccc(NS(=O)(=O)c2ccc(C(=O)NC3CCN(Cc4ccccc4)CC3)cc2)cc1` is higher in inhibition: 0.35% for the first, 24.2% for the second.

First: NS(=O)(=O)c1ccc(CNC(=O)c2cnccn2)cc1
Second: Cc1cccnc1NC(=O)c1cccc(S(=O)(=O)NCc2ccccc2)c1
The inhibition of the first is lower: -8.37% for the first, 3% for the second.

Going from `N#Cc1cc2ccncc2c2ccccc12` to `CN(C)c1ccncc1C(=O)Nc1ccc(F)cc1F`, the inhibition falls from 16.7% to -9.03%.

Compared with `COCCn1c(C)cc(C(=O)CSc2nc3ccccc3s2)c1C`, `COc1ccc(-c2ocnc2C(=O)NCc2nn(-c3ccccc3)nc2C)cc1` is higher in inhibition: 6.14% for the first, 15% for the second.

Compared with `Cc1ccccc1-c1ccc(CN2C(C)C(=O)N(Cc3cn(Cc4ccco4)nn3)CCS2(=O)=O)cc1` (stereo not given), `CC(C)N1C(=O)c2ccccc2N(Cc2ccccc2)S1(=O)=O` is lower in inhibition: 6.95% for the first, 1.81% for the second.

First: Cc1cccc(C)c1NC(=S)N(CCN(C)C)Cc1cccs1
Second: CCN(CC)c1ccc(C=Nc2cc(C)ccc2C)c(O)c1
The inhibition of the first is higher: -2.41% for the first, -6.63% for the second.

First: CCCCNC(=O)C1(C)CCCCN1C(=O)c1ccc2c(c1)C(C)(C)CCC2(C)C (stereo not given)
Second: O=C(NC1CCCC1)C1CCN(C(=O)c2cccc(Cl)c2)CC1
The inhibition of the first is higher: 10.7% for the first, -3.66% for the second.

Going from `O=C(NC1CC(=O)N(c2ccccc2)C1)C1CC1` (stereo not given) to `O=C(c1ccc(Cl)c(Cl)c1)N1CCN(c2ccccn2)CC1`, the inhibition rises from -9.3% to 7.01%.

First: Cc1csc2ncnc(NCCc3ccccn3)c12
Second: CCCCC(=O)NC(c1cccc([N+](=O)[O-])c1)c1ccc2cccnc2c1O (stereo not given)
The inhibition of the first is lower: 21.8% for the first, 24% for the second.

Compared with `COc1ccc(CN(CC(=O)NCc2ccccc2)C(=O)CCC(=O)Nc2cc(C)ccn2)cc1`, `COc1ccccc1/C=C\C(=O)NCC(=O)N/N=C/c1cccc(OC)c1O` is higher in inhibition: 0.36% for the first, 14.2% for the second.

Compared with `COC(=O)c1ccc(C(=O)N2CCCC(Nc3ccc(F)c(F)c3)C2)cc1` (stereo not given), `COc1ccc2nc(N3CCN(C(=O)c4ccc5ncsc5c4)CC3)sc2c1` is higher in inhibition: -10.7% for the first, -0.4% for the second.

First: CC1CC(C)CN(c2ncnc3c2cnn3-c2ccc(Cl)cc2)C1 (stereo not given)
Second: CC1Sc2n(c3ccccc3[n+]2C)N=C1c1ccccc1 (stereo not given)
The inhibition of the first is lower: -50.9% for the first, 11.7% for the second.

Going from `CC(C)(CNC(=O)c1ccc(-c2cccc(C(F)(F)F)c2)o1)N1CCOCC1` to `CCOC1(OCC)OC(c2ccccc2)=C(C#N)C(C=Cc2ccccc2)C1(OCC)OCC` (stereo not given), the inhibition rises from -0.96% to 4.67%.

For `CC(=O)c1cc2c(C)cc(=O)oc2cc1O`, the inhibition was 6.17%.

With `COc1cccc(OCCn2cc(C(C)=O)c3ccccc32)c1` the inhibition was 30.8% (active).
With `Cc1sc2ncn3ncnc3c2c1C` the inhibition was 27.7% (active).
In the case of `COc1cccc(CNc2nc3cc(-c4ccsc4)sc3c(=O)n2C)c1OC`, the inhibition is reported as 25.6% (active).
In the case of `COC(=O)C1CCCCN1C(=O)c1cc(COc2cccc3cnccc23)on1` (stereo not given), the inhibition is reported as 43.3% (active).
In the case of `CSc1nc(N)nc2c1ncn2CC(=O)N1CCN(Cc2c(C)cc(C)cc2C)CC1`, the inhibition is reported as 34.5% (active).

Source: PubChem BioAssay
